CCHF vOTU inh – CCHFV vOTU protease inhibitors, primary screen, biochemical, Pep-AMC substrate, fluorescence; 370,000 tested, 0.55% active; AID 651958, 2012; inhibition, % at 11.5 µM; Crimean-Congo hemorrhagic fever virus L polyprotein viral ovarian tumor (vOTU) protease …; in the data active means inhibition above about 30%; further: 0% = vehicle wells with enzyme and 100% = no enzyme wells
SARS 3CLpro inh – SARS-CoV 3CLpro protease inhibitors, primary screen, biochemical, quenched FRET; recombinant SARS-CoV 3CLpro, quenched FRET peptide cleavage; inhibition, % at 6 µM; 290,000 tested, 0.14% active; in the data active means inhibition above about 12%
BoNT-A LC inh2 – BoNT/A light chain protease inhibitors, primary screen, biochemical, flow cytometry, MLPCN library; Botulinum neurotoxin type A light chain protease (Clostridium botulinum A str. ATCC 3502); multiplex microsphere protease substrate cleavage; 360,000 tested, 0.17% active; AID 588499, 2011; inhibition, % at 10 µM; further: plate controls were buffer without enzyme for full effect and enzyme alone for no effect
Anthrax LF prot – Bacillus anthracis LF protease inhibitors, primary screen, biochemical, multiplex microsphere, MLPCN library; Lethal factor (Bacillus anthracis), P15917; multiplex microsphere protease cleavage assay; inhibition, % at 10 µM; 360,000 tested, 0.12% active; AID 588501, 2011; further: plate controls were buffer without enzyme for full effect and enzyme alone for no effect
Target sequence (P15917 whole entry, looked up): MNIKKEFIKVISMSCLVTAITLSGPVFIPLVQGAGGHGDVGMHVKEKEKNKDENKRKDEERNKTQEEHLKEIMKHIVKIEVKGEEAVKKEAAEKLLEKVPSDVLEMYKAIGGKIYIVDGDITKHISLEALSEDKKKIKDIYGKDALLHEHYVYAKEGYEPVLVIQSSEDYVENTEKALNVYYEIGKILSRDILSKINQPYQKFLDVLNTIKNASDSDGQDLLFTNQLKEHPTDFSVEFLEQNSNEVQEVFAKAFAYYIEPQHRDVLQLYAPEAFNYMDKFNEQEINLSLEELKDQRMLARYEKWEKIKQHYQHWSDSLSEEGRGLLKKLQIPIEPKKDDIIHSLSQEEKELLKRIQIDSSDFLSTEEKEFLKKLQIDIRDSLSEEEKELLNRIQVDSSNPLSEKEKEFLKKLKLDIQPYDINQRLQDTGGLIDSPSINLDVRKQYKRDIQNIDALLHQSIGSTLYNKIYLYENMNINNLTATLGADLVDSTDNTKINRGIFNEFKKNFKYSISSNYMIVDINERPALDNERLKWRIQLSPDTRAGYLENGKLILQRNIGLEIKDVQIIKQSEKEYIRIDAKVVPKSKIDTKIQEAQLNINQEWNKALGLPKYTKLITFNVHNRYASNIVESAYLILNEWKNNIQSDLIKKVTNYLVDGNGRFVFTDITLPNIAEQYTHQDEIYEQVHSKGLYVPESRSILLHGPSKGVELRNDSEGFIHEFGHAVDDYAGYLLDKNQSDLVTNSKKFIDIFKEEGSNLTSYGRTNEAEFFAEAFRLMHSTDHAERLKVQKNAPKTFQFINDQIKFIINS
BoNT-F LC inh – BoNT/F light chain protease inhibitors, primary screen, biochemical, flow cytometry, MLPCN library. Botulinum neurotoxin type F light chain protease (Clostridium botulinum). 360,000 tested, 0.22% active. inhibition, % at 10 µM. Multiplex microsphere protease cleavage assay; in the data active means inhibition above about 35%, passing the limit was not always enough; inconclusive means no clear call, values can overlap the other calls; further: plate controls were buffer without enzyme for full effect and enzyme alone for no effect
Autofluor counter – counter-screen for toxin protease inhibitors: compound fluorescence; AID 624483; fluorescence intensity (concentration not given with the values); compound autofluorescence counterscreen, microsphere flow cytometry; stronger effect = higher value; 360,000 tested, 3.1% active; in the data active means fluorescence intensity above about 16000; inconclusive means no clear call, values can overlap the other calls
BoNTA LC inh 1 – BoNT/A light chain protease inhibitors, confirmation, biochemical, flow cytometry, cherry pick 1; shares compounds with BoNT-F LC inh; multiplex microsphere protease assay; inhibition, % at 10 µM; 720 tested, 3% active; AID 602139, 2011; in the data active means inhibition above about 32%
BoNT-F LC CP1 – BoNT/F light chain protease inhibitors, confirmation, biochemical, flow cytometry, cherry pick 1 | shares compounds with BoNT-F LC inh | multiplex microsphere protease cleavage assay | inhibition, % at 10 µM | 720 tested, under 10 active; call rule not given here
LF protease CP1 – Bacillus anthracis LF protease inhibitors, confirmation, biochemical, multiplex microsphere, cherry pick 1 | inhibition, % at 10 µM | 720 tested, under 10 active | shares compounds with BoNT-F LC inh | multiplex microsphere protease cleavage assay | AID 602142, 2011; call rule not given here
Active calls of the source: *; ? = inconclusive; · = not tested or not shown. Shown are actives, neighbours in structure and some others; about 3.9% of the full set was active somewhere. Unless noted, no stated cut-off is given here; in the data, active means inhibition above about 30%; inconclusive means no clear call, values can overlap the other calls; inactive means below that.

SMILES	CCHF vOTU inh	SARS 3CLpro inh	BoNT-A LC inh2	Anthrax LF prot	BoNT-F LC inh	Autofluor counter	BoNTA LC inh 1	BoNT-F LC CP1	LF protease CP1
CC(C)NC(=O)c1noc2cc([N+](=O)[O-])ccc12	0	0	0	1	-1	9065	·	·	·
CCN1CCc2[nH]c3ccccc3c2C1	-9	1	5	15	54*	3806	-2	-9	-3
Cc1cc(C)n(C(=O)COc2c(C)cccc2C)n1	1	-1	2	2	47*	4333	0	-2	-1
O=C(c1ccccc1)c1sc(N2CCCCCC2)nc1-c1ccccc1	5	-4	54*	34*	33	1944	10	-3	2
CCOc1ccccc1OCC(=O)Nc1nnc(COC)s1	13	1	?	?	53*	?	0	-6	-3
O=C(Nc1cccc(O)c1)c1cccc(S(=O)(=O)Nc2cccc(O)c2)c1	12	-4	4	-3	-20	3622	0	-4	-2
COc1ccc(-n2c(C)nc(N)c2C(=O)c2ccccc2)cc1	24	-2	-5	56*	?	4994	-1	-2	3
CN(C)S(=O)(=O)c1cc(C(=O)NCCCn2ccc3ccccc32)ccc1Cl	7	-1	6	12	-27	4171	0	-3	2
Cc1ccc(C2=CCN(C)C(=O)N2c2ccc([N+](=O)[O-])cc2)cc1	4	·	·	·	·	·	·	·	·
COC(=O)Nc1ccc(OC)c(OC)c1	-3	3	0	2	-1	10028	·	·	·
COC(=O)c1cc2c(c3c4cc(F)ccc4n(S(=O)(=O)c4ccc(C)cc4)c13)C(=O)N(Cc1ccccc1OC)C2	-3	·	·	·	·	·	·	·	·
COc1ccc(C(=O)NNC(=O)C2(C)CC2(Br)Br)cc1 (centres undefined)	-8	3	1	-4	9	5626	·	·	·
CCC(C)[C@H](NC(=O)N1CCCCC1)C(=O)OC (some centres undefined)	-7	-1	3	35*	?	4756	-1	3	-1
Cn1cccc1[C@]1(O)C(=O)Nc2ccc(F)cc21	-3	·	·	·	·	·	·	·	·
O=C(Nc1ccc2nc(-c3cccs3)c(-c3cccs3)nc2c1)NC1CC1	-9	-3	83*	54*	36*	6638	50*	-1	31*
Cc1ccc(C(=O)Nc2ccccc2C(=O)O)cc1S(=O)(=O)Nc1ccc(Br)cc1	20	·	·	·	·	·	0	-7	2
O=C(NC(CC1=CCCCC1)c1ccccc1)C(F)(F)F (centres undefined)	2	·	·	·	·	·	·	·	·
CCC(=NCCN1CCOCC1)c1c(O)n(-c2ccccc2C)c(=O)[nH]c1=O	-5	4	0	0	4	3619	·	·	·
COC(=O)N1C[C@H](OCc2cn(-c3cc(Cl)cc(Cl)c3)nn2)[C@H](OCc2cn(-c3cc(Cl)cc(Cl)c3)nn2)C[C@@H]1c1ccccc1Br	-3	·	·	·	·	·	·	·	·
CC1CCN(CCCCOc2ccccc2Br)CC1	-10	-3	6	0	43*	3041	0	-5	0
COc1ccccc1NS(=O)(=O)c1ccc2[nH]c(=O)[nH]c2c1	-10	-3	2	-8	36*	3623	0	-4	0
O=[N+]([O-])c1ccc(N(c2ccccc2)c2ccccc2)cc1	20	-4	58*	47*	24	21531*	21	10	16
Cc1ccc(CSc2nnc(-c3cccs3)n2C)cc1	-1	2	0	-1	-10	13667	·	·	·
CCOC(=O)c1sc2nc(-c3ccco3)c3c(c2c1N)CC(C)(C)OC3	1	·	33*	20	7	10754	8	3	5
COc1cccc(CNCCSc2nnnn2C)c1	3	-3	0	-2	3	10456	·	·	·
SMILES	CCHF vOTU inh	SARS 3CLpro inh	BoNT-A LC inh2	Anthrax LF prot	BoNT-F LC inh	Autofluor counter	BoNTA LC inh 1	BoNT-F LC CP1	LF protease CP1
CS(=O)(=O)N(CC(=O)N1CCOCC1)c1ccccc1	-7	1	-2	45*	?	4311	0	-1	3
CC(C)OC(=O)C(C)Nc1ccc(F)c(Cl)c1 (centres undefined)	9	-1	-4	-7	40*	3010	-2	-5	-6
O=C(NCc1ccccc1)[C@H]1CCCN1C(=O)[C@H]1CCCN1C(=O)c1ccc(F)c(C(F)(F)F)c1	-12	·	·	·	·	·	·	·	·
C=CCn1c(O)c(C(C)=NCCCN2CCOCC2)c(=O)[nH]c1=O	-14	0	-1	0	-5	8205	·	·	·
CN(CC(=O)NCCc1ccc(S(N)(=O)=O)cc1)Cc1c(F)cccc1Cl	3	-2	-2	5	40*	3568	1	-4	-5
O=C(NCc1ccccc1)C(C(=O)c1ccc(F)cc1)n1ccccc1=O (centres undefined)	-7	-4	-1	-1	3	4565	·	·	·
CCc1nnc(NC(=O)CSc2nc3c(cc2C#N)CCC3)s1	-2	6	0	0	-12	2723	·	·	·
CC(=O)NCCn1c(SCc2ccccc2F)nc2ccccc2c1=O	-5	0	-2	0	-9	10877	·	·	·
COc1cc(S(=O)(=O)N(Cc2cccs2)CC2CCCO2)ccc1-n1cnnn1 (centres undefined)	11	-2	?	1	41*	5631	0	-3	0
Cc1ccc(-c2cc(-c3ccc4c(c3)OCO4)c(C#N)c(N)n2)o1	-13	1	1	4	-6	9215	·	·	·
CCn1c(SCC(=O)Nc2ccc(C)cc2)nc(O)cc1=O	12	3	3	10	42*	3877	0	6	6
O=C(Nc1ccc(S(=O)(=O)NCC2CCCO2)cc1)c1ccccc1 (centres undefined)	3	7	-1	0	6	2654	·	·	·
CC(C)c1ccc(CN2CCC2(C)C(=O)Nc2ccc3c(c2)OCO3)cc1 (centres undefined)	17	·	0	-14	-7	3959	·	·	·

Source: PubChem (several laboratories)
